Key:
[1] = target: Rho-associated protein kinase 1 (Homo sapiens) (UniProt Q13464); conditions: at 1 µM;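 note: reported values are mean percent inhibition of ROCK1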
[2] = target: Rho-associated protein kinase 2 (Homo sapiens) (UniProt O75116); conditions: at 0.1 µM
[3] = target: Rho-associated protein kinase 2 (Homo sapiens) (UniProt O75116); conditions: at 1 µM
[4] = target: Ribosomal protein S6 kinase alpha-1 (Homo sapiens) (UniProt Q15418); conditions: at 0.1 µM
[5] = target: Ribosomal protein S6 kinase alpha-1 (Homo sapiens) (UniProt Q15418); conditions: at 1 µM
[6] = target: Ribosomal protein S6 kinase alpha-3 (Homo sapiens) (UniProt P51812); conditions: at 0.1 µM
Chain of Ribosomal protein S6 kinase alpha-3 (Homo sapiens) (P51812 whole entry): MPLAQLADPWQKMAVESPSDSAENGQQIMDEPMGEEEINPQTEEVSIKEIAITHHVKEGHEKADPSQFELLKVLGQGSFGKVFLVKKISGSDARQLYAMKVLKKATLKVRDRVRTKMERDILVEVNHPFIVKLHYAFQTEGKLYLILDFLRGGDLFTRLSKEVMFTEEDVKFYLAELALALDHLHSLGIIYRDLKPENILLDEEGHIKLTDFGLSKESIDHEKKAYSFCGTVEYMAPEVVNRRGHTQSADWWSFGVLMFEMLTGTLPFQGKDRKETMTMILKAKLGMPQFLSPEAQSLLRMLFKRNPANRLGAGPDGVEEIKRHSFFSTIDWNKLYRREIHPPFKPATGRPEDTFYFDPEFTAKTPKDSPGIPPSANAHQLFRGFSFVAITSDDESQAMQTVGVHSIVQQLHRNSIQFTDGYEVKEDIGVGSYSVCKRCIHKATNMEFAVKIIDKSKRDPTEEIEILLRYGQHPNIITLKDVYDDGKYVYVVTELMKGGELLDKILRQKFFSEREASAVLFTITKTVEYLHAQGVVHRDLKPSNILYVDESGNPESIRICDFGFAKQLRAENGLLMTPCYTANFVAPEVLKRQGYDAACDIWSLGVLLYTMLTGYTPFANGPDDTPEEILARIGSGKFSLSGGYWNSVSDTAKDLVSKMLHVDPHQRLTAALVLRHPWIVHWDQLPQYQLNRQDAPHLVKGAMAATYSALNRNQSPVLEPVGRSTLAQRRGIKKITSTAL

[7] = target: Ribosomal protein S6 kinase alpha-3 (Homo sapiens) (UniProt P51812); conditions: at 1 µM
[8] = target: Ribosomal protein S6 kinase alpha-2 (Homo sapiens) (UniProt Q15349); conditions: at 0.1 µM
Chain of Ribosomal protein S6 kinase alpha-2 (Homo sapiens) (Q15349 whole entry): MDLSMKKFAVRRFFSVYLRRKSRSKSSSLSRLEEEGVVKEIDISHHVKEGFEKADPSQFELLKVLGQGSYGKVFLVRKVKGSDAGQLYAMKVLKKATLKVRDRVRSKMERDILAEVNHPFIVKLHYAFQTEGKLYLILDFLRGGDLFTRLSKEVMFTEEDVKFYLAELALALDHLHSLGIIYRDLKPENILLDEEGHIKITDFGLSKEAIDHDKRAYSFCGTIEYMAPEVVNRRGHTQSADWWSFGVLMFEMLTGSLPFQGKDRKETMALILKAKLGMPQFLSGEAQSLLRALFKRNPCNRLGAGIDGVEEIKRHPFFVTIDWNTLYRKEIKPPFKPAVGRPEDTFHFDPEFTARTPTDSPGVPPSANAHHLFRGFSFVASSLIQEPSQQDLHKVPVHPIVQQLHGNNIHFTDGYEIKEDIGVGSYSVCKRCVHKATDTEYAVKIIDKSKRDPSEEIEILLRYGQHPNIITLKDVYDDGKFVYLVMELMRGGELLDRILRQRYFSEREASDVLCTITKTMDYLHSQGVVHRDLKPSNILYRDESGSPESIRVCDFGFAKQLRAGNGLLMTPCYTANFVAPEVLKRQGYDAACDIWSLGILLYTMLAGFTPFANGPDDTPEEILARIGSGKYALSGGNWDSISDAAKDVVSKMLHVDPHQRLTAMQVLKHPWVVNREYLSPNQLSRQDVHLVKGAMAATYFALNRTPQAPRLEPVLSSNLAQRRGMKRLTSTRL

[9] = target: Ribosomal protein S6 kinase alpha-2 (Homo sapiens) (UniProt Q15349); conditions: at 1 µM
[10] = target: Ribosomal protein S6 kinase alpha-6 (Homo sapiens) (UniProt Q9UK32); conditions: at 0.1 µM
[11] = target: Ribosomal protein S6 kinase alpha-6 (Homo sapiens) (UniProt Q9UK32); conditions: at 1 µM
[12] = target: T1, Serine/threonine-protein kinase Sgk1 (Homo sapiens) (UniProt O00141); conditions: at 0.1 µM
T1 sequence (whole entry): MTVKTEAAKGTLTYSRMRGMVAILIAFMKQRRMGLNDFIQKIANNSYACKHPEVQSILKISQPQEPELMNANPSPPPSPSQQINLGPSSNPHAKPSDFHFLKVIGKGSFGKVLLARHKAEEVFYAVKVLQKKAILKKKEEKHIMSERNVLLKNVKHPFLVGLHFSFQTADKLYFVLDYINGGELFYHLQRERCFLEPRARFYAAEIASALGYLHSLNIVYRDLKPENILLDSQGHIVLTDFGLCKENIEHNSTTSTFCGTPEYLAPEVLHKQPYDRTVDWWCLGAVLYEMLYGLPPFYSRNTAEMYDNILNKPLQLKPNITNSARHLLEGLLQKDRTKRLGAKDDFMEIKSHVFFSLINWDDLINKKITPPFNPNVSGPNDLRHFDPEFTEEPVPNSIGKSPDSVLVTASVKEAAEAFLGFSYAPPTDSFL

[13] = target: T1, Serine/threonine-protein kinase Sgk1 (Homo sapiens); conditions: at 1 µM
[14] = target: T2, Serine/threonine-protein kinase Sgk2 (Homo sapiens) (UniProt Q9HBY8); conditions: at 0.1 µM
T2 sequence (whole entry): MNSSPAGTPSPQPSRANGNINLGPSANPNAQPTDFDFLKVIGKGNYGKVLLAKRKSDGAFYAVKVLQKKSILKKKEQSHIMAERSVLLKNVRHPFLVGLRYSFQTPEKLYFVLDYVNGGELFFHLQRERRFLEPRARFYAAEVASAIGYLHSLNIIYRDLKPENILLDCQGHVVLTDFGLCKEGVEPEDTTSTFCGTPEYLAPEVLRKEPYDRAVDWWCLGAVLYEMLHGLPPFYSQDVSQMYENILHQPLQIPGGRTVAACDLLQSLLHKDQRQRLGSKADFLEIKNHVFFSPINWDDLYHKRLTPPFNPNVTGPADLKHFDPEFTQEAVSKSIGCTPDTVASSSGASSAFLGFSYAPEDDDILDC

[15] = target: T2, Serine/threonine-protein kinase Sgk2 (Homo sapiens); conditions: at 1 µM
[16] = target: T3, Serine/threonine-protein kinase Sgk3 (Homo sapiens) (UniProt Q96BR1); conditions: at 0.1 µM
T3 sequence (whole entry): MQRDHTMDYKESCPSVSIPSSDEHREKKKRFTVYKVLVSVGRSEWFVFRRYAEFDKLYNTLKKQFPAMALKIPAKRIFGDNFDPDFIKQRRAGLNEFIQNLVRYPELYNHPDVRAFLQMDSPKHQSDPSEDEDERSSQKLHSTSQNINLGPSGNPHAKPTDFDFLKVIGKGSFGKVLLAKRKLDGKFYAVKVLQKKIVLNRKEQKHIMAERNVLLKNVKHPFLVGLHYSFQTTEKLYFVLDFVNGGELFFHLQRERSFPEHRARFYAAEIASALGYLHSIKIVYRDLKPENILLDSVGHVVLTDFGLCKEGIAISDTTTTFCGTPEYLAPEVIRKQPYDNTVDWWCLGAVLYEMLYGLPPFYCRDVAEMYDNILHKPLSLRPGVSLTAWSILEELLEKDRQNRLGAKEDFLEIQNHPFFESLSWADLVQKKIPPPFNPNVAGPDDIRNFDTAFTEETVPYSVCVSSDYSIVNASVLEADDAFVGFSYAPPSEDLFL

[17] = target: T3, Serine/threonine-protein kinase Sgk3 (Homo sapiens); conditions: at 1 µM
[18] = target: 5'-AMP-activated protein kinase catalytic subunit alpha-1 (Homo sapiens) (UniProt Q13131); conditions: at 0.1 µM
Chain of 5'-AMP-activated protein kinase catalytic subunit alpha-1 (Homo sapiens) (Q13131 whole entry, looked up): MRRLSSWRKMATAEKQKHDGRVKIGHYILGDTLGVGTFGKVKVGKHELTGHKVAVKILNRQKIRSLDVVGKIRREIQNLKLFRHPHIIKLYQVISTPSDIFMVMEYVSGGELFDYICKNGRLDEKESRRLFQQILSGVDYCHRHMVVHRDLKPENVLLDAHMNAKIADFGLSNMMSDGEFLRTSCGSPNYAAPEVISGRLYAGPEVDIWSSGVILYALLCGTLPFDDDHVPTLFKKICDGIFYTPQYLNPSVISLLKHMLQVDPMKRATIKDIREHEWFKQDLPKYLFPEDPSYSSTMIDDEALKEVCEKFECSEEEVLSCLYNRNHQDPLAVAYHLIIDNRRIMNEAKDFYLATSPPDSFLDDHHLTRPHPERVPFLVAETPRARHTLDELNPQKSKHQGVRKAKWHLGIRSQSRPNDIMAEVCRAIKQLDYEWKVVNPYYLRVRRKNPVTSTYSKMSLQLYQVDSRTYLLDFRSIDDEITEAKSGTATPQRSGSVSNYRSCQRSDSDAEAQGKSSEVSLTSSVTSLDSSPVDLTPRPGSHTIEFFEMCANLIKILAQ

[19] = target: 5'-AMP-activated protein kinase catalytic subunit alpha-1 (Homo sapiens) (UniProt Q13131); conditions: at 1 µM
[20] = target: 5'-AMP-activated protein kinase catalytic subunit alpha-2 (Homo sapiens) (UniProt P54646); conditions: at 0.1 µM;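 note: mean inhibition measured on the AMPK complex of alpha2, beta1 and gamma1 subunits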
Chain of 5'-AMP-activated protein kinase catalytic subunit alpha-2 (Homo sapiens) (P54646 whole entry, looked up): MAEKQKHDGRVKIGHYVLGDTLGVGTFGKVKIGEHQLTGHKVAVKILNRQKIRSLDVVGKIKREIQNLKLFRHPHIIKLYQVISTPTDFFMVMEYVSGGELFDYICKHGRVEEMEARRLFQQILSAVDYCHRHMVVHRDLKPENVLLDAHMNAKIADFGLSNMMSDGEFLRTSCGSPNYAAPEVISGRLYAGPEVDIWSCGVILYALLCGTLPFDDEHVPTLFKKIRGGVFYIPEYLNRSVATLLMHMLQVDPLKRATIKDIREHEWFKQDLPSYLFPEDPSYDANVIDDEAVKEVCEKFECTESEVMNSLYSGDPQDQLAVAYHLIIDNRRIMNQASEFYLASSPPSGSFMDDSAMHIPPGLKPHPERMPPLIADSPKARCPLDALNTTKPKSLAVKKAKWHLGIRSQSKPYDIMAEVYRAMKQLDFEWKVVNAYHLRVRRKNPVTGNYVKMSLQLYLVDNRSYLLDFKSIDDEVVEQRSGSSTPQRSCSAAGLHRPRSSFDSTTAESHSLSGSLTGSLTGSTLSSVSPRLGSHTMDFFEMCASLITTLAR

Chain of Ribosomal protein S6 kinase alpha-1 (Homo sapiens) (Q15418 whole entry): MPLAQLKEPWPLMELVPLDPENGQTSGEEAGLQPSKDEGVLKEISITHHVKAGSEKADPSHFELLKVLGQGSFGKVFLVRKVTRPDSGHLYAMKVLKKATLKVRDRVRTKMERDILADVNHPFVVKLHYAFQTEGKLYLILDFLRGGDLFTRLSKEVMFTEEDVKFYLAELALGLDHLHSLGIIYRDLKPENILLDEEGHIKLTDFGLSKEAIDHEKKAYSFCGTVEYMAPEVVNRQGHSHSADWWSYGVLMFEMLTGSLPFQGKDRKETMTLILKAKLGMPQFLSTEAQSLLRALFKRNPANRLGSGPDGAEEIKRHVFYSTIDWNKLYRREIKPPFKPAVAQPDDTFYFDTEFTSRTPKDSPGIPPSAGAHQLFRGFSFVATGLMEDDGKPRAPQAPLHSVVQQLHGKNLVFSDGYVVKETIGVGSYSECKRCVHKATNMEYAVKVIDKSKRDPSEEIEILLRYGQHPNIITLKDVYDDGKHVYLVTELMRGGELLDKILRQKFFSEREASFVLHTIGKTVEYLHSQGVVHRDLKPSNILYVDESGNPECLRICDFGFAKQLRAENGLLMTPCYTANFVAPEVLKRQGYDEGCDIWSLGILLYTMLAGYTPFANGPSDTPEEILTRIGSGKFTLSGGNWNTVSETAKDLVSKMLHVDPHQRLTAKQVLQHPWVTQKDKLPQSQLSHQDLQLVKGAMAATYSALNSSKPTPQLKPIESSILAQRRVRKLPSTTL
Chain of Rho-associated protein kinase 1 (Homo sapiens) (Q13464 2-1354 limits assumed): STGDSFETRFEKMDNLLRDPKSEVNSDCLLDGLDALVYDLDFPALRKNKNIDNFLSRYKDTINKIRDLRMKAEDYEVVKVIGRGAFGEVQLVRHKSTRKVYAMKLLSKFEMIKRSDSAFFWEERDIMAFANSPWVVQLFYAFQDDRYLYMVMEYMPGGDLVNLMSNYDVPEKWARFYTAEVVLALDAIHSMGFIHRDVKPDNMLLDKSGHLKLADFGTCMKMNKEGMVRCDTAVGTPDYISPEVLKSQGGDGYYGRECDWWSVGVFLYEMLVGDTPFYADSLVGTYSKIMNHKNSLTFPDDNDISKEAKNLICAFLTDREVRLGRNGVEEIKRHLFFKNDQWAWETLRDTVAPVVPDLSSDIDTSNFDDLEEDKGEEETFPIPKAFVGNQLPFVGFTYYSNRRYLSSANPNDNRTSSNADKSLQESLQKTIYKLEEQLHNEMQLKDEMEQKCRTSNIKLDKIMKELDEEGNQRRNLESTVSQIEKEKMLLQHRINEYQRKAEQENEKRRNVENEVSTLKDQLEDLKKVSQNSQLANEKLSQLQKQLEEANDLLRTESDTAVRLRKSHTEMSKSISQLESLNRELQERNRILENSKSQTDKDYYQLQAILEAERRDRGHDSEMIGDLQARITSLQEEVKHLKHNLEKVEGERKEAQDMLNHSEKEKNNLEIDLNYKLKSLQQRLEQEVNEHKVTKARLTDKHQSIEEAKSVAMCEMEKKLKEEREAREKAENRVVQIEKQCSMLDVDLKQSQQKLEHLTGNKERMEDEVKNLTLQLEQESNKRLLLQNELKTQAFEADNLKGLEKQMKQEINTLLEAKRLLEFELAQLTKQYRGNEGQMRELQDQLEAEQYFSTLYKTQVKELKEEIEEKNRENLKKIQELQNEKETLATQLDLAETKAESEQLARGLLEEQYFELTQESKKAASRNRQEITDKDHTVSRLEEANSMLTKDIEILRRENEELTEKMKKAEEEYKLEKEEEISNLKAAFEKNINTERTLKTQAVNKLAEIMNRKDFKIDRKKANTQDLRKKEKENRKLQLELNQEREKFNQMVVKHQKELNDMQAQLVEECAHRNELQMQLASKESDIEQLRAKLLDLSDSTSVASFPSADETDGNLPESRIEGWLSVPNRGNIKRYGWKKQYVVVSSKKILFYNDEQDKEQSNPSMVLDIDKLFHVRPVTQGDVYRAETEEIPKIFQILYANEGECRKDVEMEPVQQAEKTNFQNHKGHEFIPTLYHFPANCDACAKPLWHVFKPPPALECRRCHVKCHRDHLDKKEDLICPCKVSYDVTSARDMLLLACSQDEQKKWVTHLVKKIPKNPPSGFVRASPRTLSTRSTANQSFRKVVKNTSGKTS

Compound | inhibition [1] | inhibition [2] | inhibition [3] | inhibition [4] | inhibition [5] | inhibition [6] | inhibition [7] | inhibition [8] | inhibition [9] | inhibition [10] | inhibition [11] | inhibition [12] | inhibition [13] | inhibition [14] | inhibition [15] | inhibition [16] | inhibition [17] | inhibition [18] | inhibition [19] | inhibition [20]
CS(=O)(=O)CCNCc1nc(-c2ccc3ncnc(Nc4ccc(OCc5cccc(C(F)(F)F)c5)cc4)c3c2)cs1 | -0.55% | 0.87% | 1.92% | -1.01% | 0.29% | 1.21% | 1.84% | 1.45% | 2.09% | 0.32% | 0.37% | -0.21% | -1.85% | 3.52% | 2.19% | 1.04% | 1.17% | 1.78% | 2.03% | 3.05%
[O-][S+]1CCN(Cc2ccc(-c3ccc4ncnc(Nc5ccc(OCc6ccccc6)c(Cl)c5)c4c3)o2)CC1 | 1.73% | 0.05% | 0.91% | -1.27% | 0.75% | -1.03% | 0.82% | -1.2% | 0.54% | -1.76% | -0.67% | 2.48% | 1.69% | -2.36% | 1.12% | 0.45% | 1.38% | 0.09% | 1.19% | 2.56%
Nc1nccc(C#Cc2cncnc2Nc2ccc(OCc3cccc(F)c3)c(Cl)c2)n1 | 3.74% | 2.53% | 4.22% | 1.3% | 2.85% | 0.4% | 0.81% | 2.21% | 2.85% | 0.59% | 1% | 2.17% | 2.96% | 1.54% | 3.69% | 2.12% | 3.95% | 3.13% | 5.37% | 1.22%
c1ccc(Nc2ncc(-c3ccccc3)o2)cc1 | 2.73% | 4.11% | 2.92% | 2.02% | 2.37% | 0.46% | 0.02% | 3.77% | 3.41% | 2.12% | 3.23% | 2.66% | 4% | 2.47% | 0.08% | 4.53% | 2.32% | 2.6% | 4.99% | 7.1%
NS(=O)(=O)c1ccc(NC=C2C(=O)Nc3ccc4ncsc4c32)cc1 | 55.1% | 27.4% | 69.4% | 15.1% | 53.4% | 17.7% | 57.1% | 34.3% | 80.5% | 29.3% | 77.4% | 19.7% | 64% | 8.38% | 36.4% | 5.73% | 19.1% | 38.4% | 68.2% | 24%
Cc1ccc(Nc2ccnc(Nc3cccc(C(N)=O)c3)n2)cc1O | 5.78% | 4.11% | 13.6% | 2.41% | 3.62% | 1.82% | 2.23% | 1.81% | 3.37% | 2.28% | 7.33% | 1.93% | 4.05% | 5.55% | 3.06% | 1.32% | 3.83% | 2.46% | 6.79% | 1.35%
CN(C)C(=O)O[C@H]1CN[C@H](C#Cc2cc3ncnc(Nc4ccc(OCc5cccc(F)c5)c(Cl)c4)c3s2)C1 | 4.25% | 2.11% | 2.54% | 1.95% | 2.1% | 0.75% | 1.6% | 0.37% | 3.74% | 0.96% | 1.62% | 0.38% | 1.38% | 0.9% | -0.85% | 0.13% | 0.86% | 2.01% | 2.18% | 1.83%
CN(C)C(=O)O[C@@H]1CN[C@@H](C#Cc2cc3ncnc(Nc4ccc(OCc5cccc(F)c5)c(Cl)c4)c3s2)C1 | 1.13% | -1.58% | -0.74% | 0.43% | 0.71% | 0.2% | 1.13% | 0.12% | 2.54% | 0.51% | 1.1% | 0.97% | 0.35% | -1.98% | 1.45% | -0.94% | -0.47% | 1.21% | -0.92% | -1.56%
NS(=O)(=O)c1ccc(Nc2cc(-c3cccc(O)c3)n[nH]2)cc1 | 2.17% | 3.43% | 4.85% | 2.5% | 6.11% | 2.14% | 6.36% | 1.18% | 5.39% | 1.24% | 4.67% | 6.76% | 4.48% | 2.52% | 1.36% | 6.64% | 2.75% | 5.36% | 11.1% | 5.11%
Cc1cc(O)cc(C)c1/C=C/c1cncc(C(=O)N(C)C)c1 | 1.38% | 1.81% | 3.8% | 1.88% | 3.54% | 1.25% | 2.65% | 0.28% | 2.22% | 1.12% | 1.77% | 1.71% | 2.5% | -0.51% | 2.83% | 4.43% | 0% | 2.63% | 1.76% | 1.57%
Nc1nccc(-c2c(-c3ccc(F)cc3)nn3cc(C(F)(F)F)ccc23)n1 | -0.27% | -1.57% | 0.18% | 0.48% | 0.53% | -0.83% | -1.02% | 0.95% | 0.63% | -1.83% | -1.48% | 1.36% | 0.06% | 2.28% | -4.03% | 3.01% | -3.28% | -1.23% | -0.36% | 0.94%
CCS(=O)(=O)c1ccc(OC)c(Nc2ncc(-c3cccc(OC)c3)o2)c1 | 2.35% | 0.89% | 1.18% | 0.6% | 4.04% | -0.45% | 0.81% | 1.33% | 4.86% | -0.11% | 3.54% | 1.35% | 2.05% | 3.12% | 5.99% | 3.65% | -0.11% | 1.32% | 1.33% | -0.63%

Source: ChEMBL document CHEMBL1961873, “Compounds: GSK PKIS; Assays: Nanosyn kinase panel” (2012)
